{"source": "PubChem BioAssay (NCI)", "assay_in_all_cases": "NCI-60 one-dose screen, 48 h (100 = growth as untreated, 0 = no growth, -100 = all killed)", "settings_in_all_cases": "10 µM", "key": {"[1]": {"test_system": "DU-145 prostate"}, "[2]": {"test_system": "K-562 leukemia"}, "[3]": {"test_system": "MALME-3M melanoma"}, "[4]": {"test_system": "MDA-MB-231 breast"}, "[5]": {"test_system": "SF-268 CNS"}, "[6]": {"test_system": "SF-295 CNS"}, "[7]": {"test_system": "SF-539 CNS"}, "[8]": {"test_system": "UACC-257 melanoma"}, "[9]": {"test_system": "M14 melanoma"}}, "note": "About 83,000 compounds went through this panel and 20% of them were active in at least one assay; those are over-represented in the sample as a whole.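 Single-dose data. Exposure time 48 hours. Values below 10 considered active.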 A number with no mark means an inactive call. Calls of active or inactive are those of the source."}
{"smiles": "CC(=O)c1ccc(Nc2nc(SC(C)C)nc(-c3ccccc3)c2C#N)cc1", "values": [{"measurement": "growth", "setting": "[1]", "result": 43.8, "unit": "%"}, {"measurement": "growth", "setting": "[2]", "result": 43, "unit": "%"}, {"measurement": "growth", "setting": "[3]", "result": "8.39% (active)"}, {"measurement": "growth", "setting": "[4]", "result": "-0.399% (active)"}, {"measurement": "growth", "setting": "[5]", "result": 41.1, "unit": "%"}, {"measurement": "growth", "setting": "[6]", "result": "-40.7% (active)"}, {"measurement": "growth", "setting": "[7]", "result": "-17.4% (active)"}, {"measurement": "growth", "setting": "[8]", "result": 96.1, "unit": "%"}, {"measurement": "growth", "setting": "[9]", "result": 73.8, "unit": "%"}]}
{"smiles": "O=c1[nH]c2ccccc2cc1CSc1ccc(Nc2nccc(-c3ccc4c(c3)OCO4)n2)cc1", "values": [{"measurement": "growth", "setting": "[1]", "result": 77.5, "unit": "%"}, {"measurement": "growth", "setting": "[2]", "result": 87.6, "unit": "%"}, {"measurement": "growth", "setting": "[3]", "result": 55.2, "unit": "%"}, {"measurement": "growth", "setting": "[4]", "result": 78.6, "unit": "%"}, {"measurement": "growth", "setting": "[5]", "result": 71.6, "unit": "%"}, {"measurement": "growth", "setting": "[6]", "result": 101, "unit": "%"}, {"measurement": "growth", "setting": "[7]", "result": "9.95% (active)"}, {"measurement": "growth", "setting": "[8]", "result": 105, "unit": "%"}, {"measurement": "growth", "setting": "[9]", "result": 82.4, "unit": "%"}]}
{"smiles": "COc1cccc2nc(Nc3cccc(NC(=O)c4ccc(CN5CCCN(C)CC5)c(C(F)(F)F)c4)c3)ccc12", "values": [{"measurement": "growth", "setting": "[1]", "result": "-83.4% (active)"}, {"measurement": "growth", "setting": "[2]", "result": "5.93% (active)"}, {"measurement": "growth", "setting": "[3]", "result": "-96.3% (active)"}, {"measurement": "growth", "setting": "[4]", "result": "-99.1% (active)"}, {"measurement": "growth", "setting": "[5]", "result": "-50.3% (active)"}, {"measurement": "growth", "setting": "[6]", "result": "-97.7% (active)"}, {"measurement": "growth", "setting": "[7]", "result": "-100% (active)"}, {"measurement": "growth", "setting": "[8]", "result": "-86% (active)"}, {"measurement": "growth", "setting": "[9]", "result": "-90.5% (active)"}]}
{"smiles": "CN1CCO/C1=C(/NC(=O)c1ccc(Cl)cc1)[P+](c1ccccc1)(c1ccccc1)c1ccccc1", "values": [{"measurement": "growth", "setting": "[1]", "result": 95.2, "unit": "%"}, {"measurement": "growth", "setting": "[2]", "result": 50.3, "unit": "%"}, {"measurement": "growth", "setting": "[3]", "result": 69.2, "unit": "%"}, {"measurement": "growth", "setting": "[4]", "result": 61.8, "unit": "%"}, {"measurement": "growth", "setting": "[5]", "result": 97, "unit": "%"}, {"measurement": "growth", "setting": "[6]", "result": 80.2, "unit": "%"}, {"measurement": "growth", "setting": "[7]", "result": 94.5, "unit": "%"}, {"measurement": "growth", "setting": "[8]", "result": 62.4, "unit": "%"}, {"measurement": "growth", "setting": "[9]", "result": 88.5, "unit": "%"}]}
{"smiles": "O=C(CSc1nnc(-c2c[nH]c3ccccc23)n1-c1ccccc1)c1ccccc1", "values": [{"measurement": "growth", "setting": "[1]", "result": 85.7, "unit": "%"}, {"measurement": "growth", "setting": "[2]", "result": 52.8, "unit": "%"}, {"measurement": "growth", "setting": "[3]", "result": 37.4, "unit": "%"}, {"measurement": "growth", "setting": "[4]", "result": 27, "unit": "%"}, {"measurement": "growth", "setting": "[5]", "result": 31.7, "unit": "%"}, {"measurement": "growth", "setting": "[6]", "result": 72, "unit": "%"}, {"measurement": "growth", "setting": "[7]", "result": "7.59% (active)"}, {"measurement": "growth", "setting": "[8]", "result": 103, "unit": "%"}, {"measurement": "growth", "setting": "[9]", "result": 73.6, "unit": "%"}]}
{"smiles": "N#Cc1ccc(-c2nn(-c3ccc(C(=O)O)cc3)cc2CNc2cc(Cl)cc(Cl)c2)cc1", "values": [{"measurement": "growth", "setting": "[1]", "result": 65.4, "unit": "%"}, {"measurement": "growth", "setting": "[2]", "result": 43.7, "unit": "%"}, {"measurement": "growth", "setting": "[3]", "result": 80.1, "unit": "%"}, {"measurement": "growth", "setting": "[4]", "result": 80.2, "unit": "%"}, {"measurement": "growth", "setting": "[5]", "result": 53.3, "unit": "%"}, {"measurement": "growth", "setting": "[6]", "result": 38.4, "unit": "%"}, {"measurement": "growth", "setting": "[7]", "result": 30.6, "unit": "%"}, {"measurement": "growth", "setting": "[8]", "result": 60.2, "unit": "%"}, {"measurement": "growth", "setting": "[9]", "result": 34.5, "unit": "%"}]}
{"smiles": "Cc1ccc(C(=O)N/C(=C2/OCCN2C)[P+](c2ccccc2)(c2ccccc2)c2ccccc2)cc1", "values": [{"measurement": "growth", "setting": "[1]", "result": 84.9, "unit": "%"}, {"measurement": "growth", "setting": "[2]", "result": 50.4, "unit": "%"}, {"measurement": "growth", "setting": "[3]", "result": 63.6, "unit": "%"}, {"measurement": "growth", "setting": "[4]", "result": 65.6, "unit": "%"}, {"measurement": "growth", "setting": "[5]", "result": 92.7, "unit": "%"}, {"measurement": "growth", "setting": "[6]", "result": 87.3, "unit": "%"}, {"measurement": "growth", "setting": "[7]", "result": 91.4, "unit": "%"}, {"measurement": "growth", "setting": "[8]", "result": 49.6, "unit": "%"}, {"measurement": "growth", "setting": "[9]", "result": 82.9, "unit": "%"}]}
{"smiles": "COc1cc(/C=C/C(=O)c2ccc(F)cc2)ccc1Oc1nc(Nc2ccc(F)cc2)nc(N(C)C)n1", "values": [{"measurement": "growth", "setting": "[1]", "result": 78.4, "unit": "%"}, {"measurement": "growth", "setting": "[2]", "result": 25.7, "unit": "%"}, {"measurement": "growth", "setting": "[3]", "result": 84.4, "unit": "%"}, {"measurement": "growth", "setting": "[4]", "result": 59.4, "unit": "%"}, {"measurement": "growth", "setting": "[5]", "result": 54.8, "unit": "%"}, {"measurement": "growth", "setting": "[6]", "result": 53.1, "unit": "%"}, {"measurement": "growth", "setting": "[7]", "result": 77.5, "unit": "%"}, {"measurement": "growth", "setting": "[8]", "result": 47.7, "unit": "%"}, {"measurement": "growth", "setting": "[9]", "result": 68.6, "unit": "%"}]}
{"smiles": "COc1ccc(-c2nc(Nc3ccccc3S(N)(=O)=O)c3ccccc3n2)cc1", "values": [{"measurement": "growth", "setting": "[1]", "result": "7.82% (active)"}, {"measurement": "growth", "setting": "[2]", "result": 34.1, "unit": "%"}, {"measurement": "growth", "setting": "[3]", "result": "-7.51% (active)"}, {"measurement": "growth", "setting": "[4]", "result": "-33.6% (active)"}, {"measurement": "growth", "setting": "[5]", "result": 22.5, "unit": "%"}, {"measurement": "growth", "setting": "[6]", "result": 61.3, "unit": "%"}, {"measurement": "growth", "setting": "[7]", "result": "-4.27% (active)"}, {"measurement": "growth", "setting": "[8]", "result": 91.2, "unit": "%"}, {"measurement": "growth", "setting": "[9]", "result": 75.8, "unit": "%"}]}
{"smiles": "COc1cccc(-c2ccnc(/N=C(\\N)Nc3ccc(S(=O)(=O)Nc4nc(C)cc(C)n4)cc3)n2)c1", "values": [{"measurement": "growth", "setting": "[1]", "result": 111, "unit": "%"}, {"measurement": "growth", "setting": "[2]", "result": 92, "unit": "%"}, {"measurement": "growth", "setting": "[3]", "result": 98, "unit": "%"}, {"measurement": "growth", "setting": "[4]", "result": 95.9, "unit": "%"}, {"measurement": "growth", "setting": "[5]", "result": 104, "unit": "%"}, {"measurement": "growth", "setting": "[6]", "result": 93.7, "unit": "%"}, {"measurement": "growth", "setting": "[7]", "result": 95.2, "unit": "%"}, {"measurement": "growth", "setting": "[8]", "result": 111, "unit": "%"}, {"measurement": "growth", "setting": "[9]", "result": 114, "unit": "%"}]}
{"smiles": "N#Cc1c(NC(=O)c2ccc(C(F)(F)F)cc2)sc2c1CCC(=O)C2", "values": [{"measurement": "growth", "setting": "[1]", "result": 23.1, "unit": "%"}, {"measurement": "growth", "setting": "[2]", "result": "7.26% (active)"}, {"measurement": "growth", "setting": "[3]", "result": "-54.2% (active)"}, {"measurement": "growth", "setting": "[4]", "result": "-84.4% (active)"}, {"measurement": "growth", "setting": "[5]", "result": "-37.6% (active)"}, {"measurement": "growth", "setting": "[6]", "result": "-95.3% (active)"}, {"measurement": "growth", "setting": "[7]", "result": "-89.2% (active)"}, {"measurement": "growth", "setting": "[8]", "result": "-71.1% (active)"}, {"measurement": "growth", "setting": "[9]", "result": "-78.5% (active)"}]}
{"smiles": "O=C(NO)c1ccc(CNC(=O)[C@H]2Cc3c([nH]c4ccccc34)[C@H](c3ccccc3)N2)cc1", "values": [{"measurement": "growth", "setting": "[1]", "result": 29.5, "unit": "%"}, {"measurement": "growth", "setting": "[2]", "result": 11.6, "unit": "%"}, {"measurement": "growth", "setting": "[3]", "result": 15.2, "unit": "%"}, {"measurement": "growth", "setting": "[4]", "result": "7.55% (active)"}, {"measurement": "growth", "setting": "[5]", "result": 40.3, "unit": "%"}, {"measurement": "growth", "setting": "[6]", "result": 17.7, "unit": "%"}, {"measurement": "growth", "setting": "[7]", "result": 34, "unit": "%"}, {"measurement": "growth", "setting": "[8]", "result": 21.4, "unit": "%"}, {"measurement": "growth", "setting": "[9]", "result": 27.5, "unit": "%"}]}
